Holding throughout (assay): NCI-60 one-dose screen, 48 h (100 = growth as untreated, 0 = no growth, -100 = all killed)
Conditions in all cases: 10 µM unless noted

Test [1] has as its system HCT-15 colon.
Test [2] has as its system HT29 colon.
In test [3] the test system is SNB-75 CNS.
Test [4] relates to SNB-19 CNS.
In test [5] the test system is U251 CNS.
For test [6], the system named is PC-3 prostate.
Test [7] deals with SK-MEL-5 melanoma.
Test [8] concerns UACC-62 melanoma.
Test [9] deals with LOX IMVI melanoma.
Test [10] concerns SK-MEL-28 melanoma.

The structures appear in SMILES notation. This is part of a sample that, as a whole, favours compounds with a hit. Of some 83,000 tested, about 20% had one in any assay.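 Results are percent growth after 48 hours of single-concentration exposure. 100 means growth as in untreated cells, lower positive values show inhibition; negative values down to -100 show cell death.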 Values without a mark were called inactive. Active and inactive are the calls of the source. Rule for the calls: active = growth percent below 10; inactive = the rest.

For `O=C(CN1CCN(c2cc(=O)n(-c3ccccc3)c3ccccc23)CC1)Nc1cccc(C(F)(F)F)c1`, the growth is 48.5% in test [1]; 70.8% in [2]; 65.5% in [3]; 70.9% in test [4]; 71.6% in [5]; 42.1% in test [6]. Besides, the growth was 14.4% in test [7], 57.2% in [8] and 66.1% in test [9].

As to `O=C1[C@@H]2Cc3c([nH]c4ccccc34)[C@H](c3c(Cl)cccc3Cl)N2C(=O)CN1C1CCN(CC2CCCCC2)CC1`, the growth is 7% (active) in test [1]; 5.63% (active) in test [2]; 103% in test [3]; 71.5% in test [4]; 42.8% in test [5]; 20.6% in [6]. Moreover, the growth in [7] is 50.4%; in test [8] it was 79.5%; in test [9], -81.1% (active).

Regarding `COc1ccc(NC(=O)CSc2nnc(-c3ccc4nc(-c5ccc(OC)c(OC)c5)[nH]c4c3)o2)cc1OC`, the growth was 108% in [1]; 105% in test [2]; 100% in [3]; 113% in [4]; 112% in [5]; 102% in test [6]. The growth in test [7] was 88.3%; in test [8], 92%; in test [9], 98%.

With `O=C(CSc1nc2ccccc2c(=O)n1-c1ccc(Cl)cc1)N/N=C/c1ccc(N2CCCCC2)cc1`, the growth is 67.8% in test [1]; 60.9% in test [2]; 79.9% in [3]; 43.2% in test [4]; 50.6% in [5]; 78.6% in test [6]. Also, the growth in [7] was 97.9%; in test [8] it was 73.5%; in test [9], 43.5%.

Consider `O=C(Cn1cc[n+](CC(=O)c2ccc(-c3ccccc3)cc2)c1)Nc1cccc2cccnc12`, for which the growth in test [1] was 101%; in [2] it was 59.8%; in test [3], 63.4%; in [4] it was 57.7%; in test [5] it was 58.3%; in test [6] it was 54.5%. Moreover, the figures for the growth in test [7], in test [8] and in test [9] were 69.6%, 59.1% and 79.2%, respectively.

For `COc1ccc(-c2nc3ccc(-c4nnc(SCC(=O)Nc5ccc(C(=O)/C=C/c6ccc(Cl)cc6)cc5)o4)cc3[nH]2)cc1`, the growth in test [1] is 86.1%; in test [2] it was 104%; in test [3], 94.7%; in test [4], 108%; in [5], 94.3%; in test [6] it was 94.9%. The growth in test [7] is 98.9%; in test [8], 94%; in test [9] it was -29.9% (active).

As for `CC(O)c1cc2ccccc2c(=O)o1` (centres undefined), the growth in test [1] was 103%; in test [2], 105%; in test [3], 110%; in [4], 99.6%; in [5] it was 103%; in test [6] it was 95.2%. For the same compound, the growth in test [7] was 97%; in [8] it was 97.9%; in test [9], 97.3%.

In the case of `Cn1cc(-c2cc(N)n3nc(-c4cn(C)c5ccccc45)cc3n2)c2ccccc21`, the growth in [1] was 32%; in test [2], 50.6%; in test [3], 112%; in test [4] it was 112%; in test [5], 72.4%; in [6] it was 88.8%. For the same compound, the results for the growth in [7], in test [8] and in [9] were 92.7%, 92.9% and 65.1%, respectively.

Turning to `COc1cc2oc(-c3cccc(NC(=O)c4cc(N)ccc4Cl)c3)cc(=O)c2c(OC)c1OC`, the growth was 85.7% in [1]; 110% in test [2]; 101% in test [3]; 100% in test [4]; 101% in [5]; 97.9% in test [6]. Moreover, the growth in test [7] was 75.3%; in [8], 94.4%; in test [9] it was 87.1%; in [10], 108%.

Turning to `NC(N)=Nc1ccc(Oc2cccc(NC(N)=Nc3ccc(Cl)c(C(F)(F)F)c3)c2)cn1`, the growth in [1] was 85.8%; in test [2], 28.9%; in test [3], 69.3%; in [4], 16.6%; in test [5] it was 25.6%; in test [6], 13.4%. In addition, the growth in [7] is 31.9%; in [8], 40.2%; in test [9], -59.8% (active).

Regarding `Cc1ccc(NC(=O)c2ccc(CN3CCOCC3)c(C(F)(F)F)c2)cc1Oc1ccc(-c2[nH]nc3ncnc(N)c23)cc1`, the growth is 40.5% in test [1]; 37% in test [2]; 112% in test [3]; 95.5% in test [4]; 66.9% in [5]; 43.4% in test [6]. Further, the growth in test [7] was 16.3%; in test [8] it was 19.4%; in test [9], 59.1%.

Take `COc1cc2nc(Cl)nc(Nc3cccc(C4=Nc5c(N)nc(N)nc5NC(c5ccc6c(c5)OCO6)C4)c3)c2cc1OC` (centres undefined): the growth in test [1] was 33.2%; in test [2] it was 68.9%; in [3] it was 82.2%; in test [4], 78.4%; in test [5], 8.17% (active); in test [6], 63.6%. The figures for the growth in test [7], in test [8] and in test [9] were 72.1%, 94.8% and 52.6%, respectively.

As for `CC1=NC2=NC(=O)/C(=C3/N=C(C)C=C(c4ccccc4)N3N)NN2C(c2ccccc2)=C1`, the growth was 107% in test [1]; 109% in test [2]; 116% in [3]; 96.3% in [4]; 105% in test [5]; 96.7% in test [6]. The growth in [7] was 99.1%; in [8], 88.7%; in [9], 102%.

As for `Cc1cc2nc(C(Cl)Cl)nc(-c3cccs3)n2n1`, the growth in test [1] was 11.4%; in test [2], -12.9% (active); in test [3], 75.3%; in [4], 21%; in [5] it was -11.1% (active); in test [6], 11.2%. Further, the growth in test [7] is 83.9%; in test [8], 45.5%; in test [9], 74.7%.

As to `CC(C)(C)n1cc(-c2ccnc(NCCCNS(=O)(=O)c3cccc(F)c3)n2)c(-c2ccc(Cl)c(O)c2)n1`, the growth in test [1] is 89.6%; in test [2] it was 94.8%; in [3] it was 110%; in test [4], 103%; in test [5], 106%; in test [6] it was 67.5%. For the same compound, the growth in test [7] is 95.5%; in [8], 89.5%; in test [9], 96.4%.

For `Cc1occc1-c1nc2s/c(=C/c3ccc(-c4cc(C(F)(F)F)ccc4Cl)o3)c(=O)n2n1`, the growth in [1] is 104%; in test [2] it was 106%; in [3] it was 97.5%; in test [4] it was 98.5%; in [5], 105%; in test [6] it was 97.7%. For the same compound, the growth in test [7] was 99.7%; in test [8], 93.8%; in test [9], 101%.

For the compound `CCC1=Cc2cc(OC)ccc2OC12C=Cc1cc(OC)ccc1O2` (centres undefined), the growth in test [1] was 14.7%; in [2], -9.52% (active); in [3], 24.5%; in [4], 20.8%; in test [5], 28.7%; in test [6], 31.6%. For the same compound, the growth in test [7] was 16.8%; in test [8], 4.11% (active); in test [9], -5.73% (active).

In the case of `NC(N)=Nc1ccc(Oc2cccc(NC(N)=Nc3ccc(I)cc3F)c2)cn1`, the growth in [1] was 87.4%; in test [2], 31.8%; in test [3], 77.5%; in test [4], 26.3%; in [5] it was 46.1%; in [6], 28.1%. Also, the growth in test [7] is 48.8%; in test [8], 63%; in [9], 12.8%.

Turning to `C=CCn1c(SCC(=O)Nc2ccc(C(=O)/C=C/c3ccc(C)cc3)cc2)nnc1-c1c[nH]c2ccccc12`, the growth in test [1] is 71.5%; in [2] it was 101%; in test [3], 97.4%; in [4], 87.5%; in [5] it was 92.2%; in [6], 66.5%. Besides, the growth is 69.2% in test [7], 67.9% in [8] and 20.9% in test [9].

Turning to `COc1cc(-c2ccc3ncnc(NCc4ccccc4)c3c2)cnc1OC`, the growth in test [1] is 68.2%; in test [2], 64.5%; in test [3], -17.8% (active); in [4] it was 74.4%; in [5], 81.7%; in test [6], 31.7%. The growth in test [7] was 70.8%; in [8], 47.1%; in test [9], 41.2%; in test [10], 63.2%.

Regarding `COc1cc2nc(Cl)nc(Nc3cccc(C4=Nc5c(N)nc(N)nc5NC(c5ccc(F)cc5)C4)c3)c2cc1OC` (centres undefined), the growth in [1] is 0.163% (active); in [2], 9.87% (active); in [3] it was 85.9%; in test [4], 31.7%; in [5], -22% (active); in [6], 59.9%. Besides, the growth is 67.1% in [7], 93% in [8] and -53.6% (active) in test [9].

Take `COc1ccc(NC(=O)Nc2ccc3c(ccn3C(=O)c3cccc(F)c3)c2)cc1`: the growth was 71.6% in test [1]; 64% in test [2]; 44% in [3]; 80.8% in test [4]; 54.4% in test [5]; 77.4% in [6]. Further, the growth in test [7] is 76.6%; in [8], 65.9%; in test [9], 57%.

In the case of `Cc1ccc(C2=Nn3c(nnc3-c3ccccc3)SC2)cc1`, the growth in test [1] is 23%; in test [2] it was 4.8% (active); in test [3] it was -4.24% (active); in [4], 31.4%; in test [5], 25.5%; in [6] it was 35.2%. The growth in test [7] was 21.5%; in test [8], 41.4%; in [9], 49%.

`COc1ccc(Cn2cc3c(c2-c2cc(OC)c(OC)c(OC)c2)CCc2c(CN4CCCC4)noc2-3)cc1`: the growth is 21.1% in test [1]; 8.73% (active) in test [2]; -2.12% (active) in test [3]; 22% in test [4]; 22.4% in test [5]; 29% in [6]. In addition, the growth is 20.7% in test [7], 15.8% in test [8] and 34.6% in test [9].

In the case of `O=S(=O)(NCCCNc1nccc(-c2[nH]c(-c3ccccc3)nc2-c2ccc(Cl)c(O)c2)n1)c1cccc(F)c1`, the growth in test [1] is 38.6%; in [2], 61.7%; in test [3] it was 104%; in [4], 82.9%; in test [5] it was 64.4%; in [6], 46.8%. Also, the growth was 23.5% in [7], 19.3% in test [8] and 39.8% in test [9].

For `Cc1ccc2c(c1)Oc1nc(N)c(C#N)c(N)c1C2Sc1ccc(F)cc1` (centres undefined), the growth is -77.9% (active) in [1]; -38.6% (active) in [2]; -14.1% (active) in [3]; -98.2% (active) in test [4]; -95.9% (active) in test [5]; -96.8% (active) in [6]. Also, the growth in [7] is -95.4% (active); in test [8] it was -93.5% (active); in test [9] it was -93.1% (active).

On to `C=C1CC[C@@H]2[C@](C)(CO)[C@H](O)CC[C@@]2(C)[C@@H]1C/C(O)=C1\CCOC1=O`, for which the growth in [1] is 90.9%; in [2], 96.5%; in test [3], 96.4%; in test [4] it was 97.9%; in [5], 88.2%; in test [6], 99.7%. In addition, the values for the growth in test [7], in test [8] and in test [9] were 101%, 88.9% and 72.9%, respectively.

On to `COc1ccc2c(c1)c(CC(=O)[Se]CC#N)c(C)n2C(=O)c1ccc(Cl)cc1`, for which the growth in test [1] was 7.36% (active); in test [2], -8.37% (active); in test [3], 73%; in test [4], 50.3%; in [5] it was 19.7%; in test [6] it was 8.19% (active). Also, the growth was -6.8% (active) in [7], 55.2% in test [8] and -35.8% (active) in [9].

Source of the values: PubChem BioAssay (NCI).
